Source: ChEMBL document CHEMBL4513216, “Probing the Open Global Health Chemical Diversity Library for Multistage-Active Starting Points for Next-Generation Antimalarials” (ACS Infect Dis, 2020)
Among all 69,000 compounds or so, about 8,600 (12%) showed an effect of 50% or more. The full list was thinned out, with strong results kept by preference.

Test system: Plasmodium berghei
Test: Screen against P. berghei liver stage (PbLuc), transformed with Luciferase, at 10uM
Assay type: functional, HepG2
Details: tested at 10 uM

| SMILES | INHIBITION [%] |
| --- | --- |
| O=C(Cc1ccsc1)N1CCC(c2noc(-c3ccncc3)n2)CC1 | -0.902 |
| CCCc1nc(C)cc(N2CCC3(CCC(=O)N(C4CC4)C3)CC2)n1 | -23.5 |
| CC1=Nc2c(c(=O)[nH]n2C(C)C)C(c2ccc3c(c2)n(C)c(=O)n3C)S1 (stereo unspecified) | -39.6 |
| O=C(Cc1ccsc1)N1CCCC(CNS(=O)(=O)Cc2ccccc2)C1 (stereo unspecified) | 34.6 |
| CC(=O)Nc1ccc(OCc2noc(C(=O)N3CCCCC3)n2)cc1 | 17.1 |
| c1nc(CNC2CCOCC2)c2n1CCCN(CC1CC1)C2 | 45.1 |
| Cc1nc(CN2CCCC(NCCOc3ccccc3C#N)C2)no1 (stereo unspecified) | 44.1 |
| Cc1cccc(CN2C[C@@H]3OCCN(c4cnccn4)[C@@H]3C2)n1 | -18.5 |
| Cc1ccc(NC2CCN(C(=O)CCc3cscn3)CC2)nn1 | 7.12 |
| CC(C)c1nnc2sc(CC3CN(Cc4ccccc4)CCO3)nn12 (stereo unspecified) | 42.8 |
| Cc1nc2c(c(N[C@@H](CO)C(N)=O)n1)Cc1ccccc1OC2 | -13.4 |
| CCC(CO)N(Cc1cccnc1)C(=O)c1ccc(C)[nH]c1=O (stereo unspecified) | 35.1 |
| O=C(NCC1CC1)Nc1cnc2ccc(F)cc2c1O | 23.2 |
| COCCNC(=O)Cc1cnc(-n2cccc2)s1 | 41.1 |
| O=C(Nc1ccccc1C(=O)NCCCN1CCOCC1)c1ccco1 | 51 |
| CC(c1ccncc1)n1cc2nc(N(C)C)[nH]cc-2c1=O (stereo unspecified) | -27.5 |
| Cc1nn(C)c(Cl)c1C1CCCN1Cc1cccc(C(N)=O)c1 (stereo unspecified) | 11.2 |
| Cc1cnn(C2CCCN(C(=O)c3ccc(N4CCCC4)nc3)C2)c1 (stereo unspecified) | 19.6 |
| c1cnc(N2CC[C@@H](N3CCOCC3)[C@@H]2Cc2ccncc2)nc1 | 60 |
| CCc1cc(CN(C)C(=O)c2cnn[nH]2)on1 | -47.9 |
| Cc1noc(C)c1CN1CCc2ncnc(-c3ccoc3)c2CC1 | 68.4 |
| COCC(=O)N1CCCn2c(CN3CCCC3=O)nnc2C1 | -15.6 |
| CN(C)C(=O)CN1CCC2(CCCN(c3ncc(F)cn3)C2)C1=O (stereo unspecified) | 11.3 |
| Cc1noc(C2(C)CCCN(C(=O)C(C)C)C2)n1 (stereo unspecified) | 12.8 |
| N#Cc1ccnc(N2CCC(NCCN3CCOCC3)CC2)c1 | 66.5 |
| Cc1nc(C2CCCN2Cc2nc(C3CC3)no2)no1 (stereo unspecified) | 26.9 |

| SMILES | INHIBITION [%] |
| --- | --- |
| COc1c(CNCc2ccc(C(=O)NC3CC3)cc2)c(C)nn1C | 13.5 |
| Cc1nc(CNC(=O)Nc2cc(F)ccc2N2CCN(C)CC2)no1 | 52.7 |
| CC(=O)c1cc(C(=O)N2CCN(C)Cc3ccccc32)n(C)c1 | -94.3 |
| CC(=O)N1CCc2cc(C(=O)O)c(-c3ccsc3)nc2CC1 | 11.3 |
| Cc1cn2nc(N3CCCC3Cn3cccn3)sc2n1 (stereo unspecified) | -12.1 |
| N#Cc1cccnc1NCCNC(=O)N1CCSCC1 | 14.6 |
| CN(C)CCN1C(=O)CCC12CCCN(C(=O)CC1CC1)CC2 (stereo unspecified) | 51.9 |
| Cc1nccn1-c1ccc(=O)n(CCNC(=O)c2ccncc2)n1 | 10.5 |
| Cn1cnnc1SCC(=O)NC1CC(=O)N(CCc2ccccc2)C1 (stereo unspecified) | -6.18 |
| COCCN1CCN(S(C)(=O)=O)Cc2cccnc21 | -0.284 |
| CC(C)n1nc(Cn2cccn2)c2c1CN(C1CCOC1)C2 (stereo unspecified) | -12.1 |
| Cc1noc(C)c1CN(C)c1nccc(C(F)(F)F)n1 | -25.7 |
| COCCN1CCc2nc(SCc3ccc(F)cc3)[nH]c(=O)c2C1 | 56.3 |
| CN1CCOCC12CCN(c1ccc(C#N)cc1)CC2 | -15.3 |
| CC(C)c1cc(C2CCN(C(=O)Cn3cnc4ccccc43)CC2)[nH]n1 | 86.6 |
| Cc1n[nH]c(C2CN(CC(=O)NCc3sccc3C)CCO2)n1 (stereo unspecified) | -7.36 |
| COCCC(=O)N1C[C@H](C(C)C)[C@@H](N(C)C)C1 | 19.4 |
| O=S(=O)(Cc1ccccc1)CC(O)Cn1cccn1 (stereo unspecified) | 34 |
| c1c2c(nn1CC1CC1)C(CNC1CCOCC1)OCC2 (stereo unspecified) | 15.3 |
| CN1CCCC(c2nccnc2-c2cccc(C(F)(F)F)c2)C1 (stereo unspecified) | 19.64 |
| Cn1nc(C(=O)NCc2cccs2)c2c1CCS(=O)(=O)C2 | 23.4 |
| Cc1cc(C)cc(OCCC(=O)N2CCOCC2c2ncon2)c1 (stereo unspecified) | 50.4 |
| COc1ccc([C@@H]2CN(Cc3cccnc3N)C[C@H]2N(C)C)cc1 | 30.3 |
| CCc1ncnc2c1CCN(CCOC)CC2 | 32.5 |
| O=C(CO)N1CCC2(CC1)CC(=O)N(Cc1cc(F)cc(F)c1)C2 | 8.99 |
